# Active and inactive are the calls of the source. The calls were made as follows: active = hit-call score of the fitted dose curve at least 0.9, where 1 is the maximum; inactive = score below 0.9.
# Tests used:
# Settings in all cases: mRNA level, 48 h; actives raise or lower the signal
# MYC, MYC (gene 4609) = assay: LTEA_HepaRG_MYC: Life Technologies and Expression Analysis (LTEA) Assay for MYC using HepaRG (AID 2283518)
# How it was run: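 Expression changes were scored by TaqMan qRT-PCR with ACTB, GAPDH and POLR2A normalization. Cultures in serum-free induction medium received duplicate 8-point concentration series, highest 100 uM, for 48 h; DMSO (0.5%) served as baseline.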
# [1] = read-out: matrix metalloproteinase-3 (MMP3), MMP3 (gene 4314); assay: LTEA_HepaRG_MMP3: Life Technologies and Expression Analysis (LTEA) Assay for matrix metalloproteinase-3 (MMP3) using HepaRG (AID 2283519)
# How it was run: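 Differentiated human HepaRG cells, plated 48 h on collagen I, were exposed in duplicate for 48 h in serum-free induction medium to eight half-log concentrations up to 100 uM in 0.5% DMSO. MMP3 mRNA was quantified by TaqMan qRT-PCR, normalised to ACTB, GAPDH and POLR2A.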
# [2] = read-out: Paternally Expressed 10 (PEG10), PEG10 (gene 23089); assay: LTEA_HepaRG_PEG10: Life Technologies and Expression Analysis (LTEA) Assay for Paternally Expressed 10 (PEG10) using HepaRG (AID 2283520)
# How it was run: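 Differentiated HepaRG cells exposed 48 h in serum-free induction medium to eight half-log concentrations topping at 100 uM, 0.5% DMSO, in duplicate. PEG10 mRNA quantified by TaqMan qRT-PCR, normalized to ACTB, GAPDH and POLR2A; bidirectional fit versus DMSO.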
# [3] = read-out: Nuclear factor NF-kappa-B p105 subunit (Homo sapiens) (UniProt P19838); assay: LTEA_HepaRG_NFKB1: Life Technologies and Expression Analysis (LTEA) Assay for Nuclear Factor Kappa B Subunit 1 (NFKB1) using HepaRG (AID 2283521);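 also: TaqMan qRT-PCR transcript normalised to ACTB GAPDH and POLR2A housekeeping genes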
# How it was run: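 Differentiated human HepaRG cells were exposed for 48 h in serum-free induction medium to eight concentrations (top 100 uM, half-log steps, 0.5% DMSO), in duplicate. NFKB1 mRNA was measured by TaqMan qRT-PCR, normalized to ACTB/GAPDH/POLR2A, and fitted bidirectionally against DMSO.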
# [4] = read-out: Protein phosphatase 2A (PPP2R4), PTPA (gene 5524); assay: LTEA_HepaRG_PPP2R4: Life Technologies and Expression Analysis (LTEA) Assay for Protein phosphatase 2A (PPP2R4) using HepaRG (AID 2283522)
# How it was run: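 Differentiated human HepaRG cells in serum-free induction medium were exposed 48 h to 8 concentrations (top 100 µM, half-log steps, duplicate) in 0.5% DMSO. PPP2R4 mRNA was measured by TaqMan qRT-PCR, normalised to ACTB, GAPDH and POLR2A, and fitted bidirectionally versus DMSO.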
# [5] = read-out: Phosphatase and tensin (PTEN), PTEN (gene 5728); assay: LTEA_HepaRG_PTEN: Life Technologies and Expression Analysis (LTEA) Assay for Phosphatase and tensin (PTEN) using HepaRG (AID 2283523)
# How it was run: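 Differentiated human HepaRG cells, plated 48 h then switched to serum-free induction medium, were exposed in duplicate for 48 h to eight half-log concentrations up to 100 uM in 0.5% DMSO. PTEN mRNA measured by TaqMan qRT-PCR, normalized to ACTB/GAPDH/POLR2A, bidirectional fit versus DMSO.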
# [6] = read-out: solute carrier (SLC22A1), SLC22A1 (gene 6580); assay: LTEA_HepaRG_SLC22A1: Life Technologies and Expression Analysis (LTEA) Assay for solute carrier (SLC22A1) using HepaRG (AID 2283524)
# How it was run: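 Human HepaRG cells were plated 48 h, switched to serum-free induction medium, then exposed in duplicate for 48 h to 8-point half-log series from 100 uM in 0.5% DMSO. SLC22A1 mRNA measured by qRT-PCR, normalized to ACTB/GAPDH/POLR2A, fitted bidirectionally versus DMSO.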
# [7] = read-out: Pyruvate Dehydrogenase Kinase 4 (PDK4), PDK4 (gene 5166); assay: LTEA_HepaRG_PDK4: Life Technologies and Expression Analysis (LTEA) Assay for Pyruvate Dehydrogenase Kinase 4 (PDK4) using HepaRG (AID 2283525)
# How it was run: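 Differentiated human HepaRG cells, pre-cultured 48 h, were exposed in duplicate for 48 h in serum-free induction medium to eight half-log concentrations up to 100 uM in 0.5% DMSO. PDK4 mRNA was quantified by qRT-PCR, normalized to ACTB, GAPDH and POLR2A, bidirectional fitting versus DMSO.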
# [8] = read-out: NAD(P)H dehydrogenase [quinone] 1 (NQO1), NQO1 (gene 1728); assay: LTEA_HepaRG_NQO1: Life Technologies and Expression Analysis (LTEA) Assay for NAD(P)H dehydrogenase [quinone] 1 (NQO1) using HepaRG (AID 2283526)
# How it was run: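 Differentiated human HepaRG cells in serum-free induction medium, dosed in duplicate for 48 h at 8 half-log concentrations up to 100 uM in 0.5% DMSO. NQO1 mRNA by qRT-PCR normalized to ACTB, GAPDH, POLR2A; bidirectional fit versus DMSO baseline.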
# [9] = read-out: Nuclear factor erythroid 2-related factor 2 (Homo sapiens) (UniProt Q16236); assay: LTEA_HepaRG_NFE2L2: Life Technologies and Expression Analysis (LTEA) Assay for Nuclear factor erythroid 2-related factor 2 (NFE2L2) Transcription Factor using HepaRG (AID 2283527);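 as to outcome: TaqMan qRT-PCR transcript level normalised to ACTB GAPDH and POLR2A housekeeping genes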
# How it was run: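 Differentiated human HepaRG cells in serum-free induction medium were exposed for 48 h to eight concentrations (top 100 uM, half-log dilutions, 0.5% DMSO), in duplicate. NFE2L2 mRNA was quantified by TaqMan qRT-PCR, normalized to ACTB, GAPDH and POLR2A, with bidirectional fitting versus DMSO.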
# Chain of Nuclear factor NF-kappa-B p105 subunit (Homo sapiens) (P19838 whole entry, looked up): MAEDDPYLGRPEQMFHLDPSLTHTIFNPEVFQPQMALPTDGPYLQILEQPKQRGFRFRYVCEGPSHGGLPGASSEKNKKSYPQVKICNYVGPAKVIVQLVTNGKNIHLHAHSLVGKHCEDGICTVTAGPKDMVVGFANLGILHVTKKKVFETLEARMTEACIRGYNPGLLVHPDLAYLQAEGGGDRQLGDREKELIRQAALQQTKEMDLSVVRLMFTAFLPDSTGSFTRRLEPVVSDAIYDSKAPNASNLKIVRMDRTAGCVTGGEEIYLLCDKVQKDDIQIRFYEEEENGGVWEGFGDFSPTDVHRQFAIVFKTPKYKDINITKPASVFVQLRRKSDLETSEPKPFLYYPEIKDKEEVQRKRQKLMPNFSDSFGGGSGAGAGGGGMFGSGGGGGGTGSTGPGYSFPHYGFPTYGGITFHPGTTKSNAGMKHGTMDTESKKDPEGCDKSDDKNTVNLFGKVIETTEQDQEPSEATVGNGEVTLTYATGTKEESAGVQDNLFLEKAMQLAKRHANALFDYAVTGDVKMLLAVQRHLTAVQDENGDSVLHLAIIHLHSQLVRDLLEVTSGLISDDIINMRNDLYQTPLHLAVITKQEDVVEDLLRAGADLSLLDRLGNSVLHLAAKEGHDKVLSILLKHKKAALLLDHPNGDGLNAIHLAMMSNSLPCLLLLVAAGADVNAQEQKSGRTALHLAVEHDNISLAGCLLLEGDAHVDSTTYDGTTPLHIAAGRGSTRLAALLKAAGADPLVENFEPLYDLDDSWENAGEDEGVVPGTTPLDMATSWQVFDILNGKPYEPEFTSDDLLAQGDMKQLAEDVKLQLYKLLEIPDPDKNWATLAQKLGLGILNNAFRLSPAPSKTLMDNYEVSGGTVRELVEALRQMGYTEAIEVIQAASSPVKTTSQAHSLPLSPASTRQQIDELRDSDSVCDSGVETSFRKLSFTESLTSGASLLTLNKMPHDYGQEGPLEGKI
# Chain of Nuclear factor erythroid 2-related factor 2 (Homo sapiens) (Q16236 whole entry, looked up): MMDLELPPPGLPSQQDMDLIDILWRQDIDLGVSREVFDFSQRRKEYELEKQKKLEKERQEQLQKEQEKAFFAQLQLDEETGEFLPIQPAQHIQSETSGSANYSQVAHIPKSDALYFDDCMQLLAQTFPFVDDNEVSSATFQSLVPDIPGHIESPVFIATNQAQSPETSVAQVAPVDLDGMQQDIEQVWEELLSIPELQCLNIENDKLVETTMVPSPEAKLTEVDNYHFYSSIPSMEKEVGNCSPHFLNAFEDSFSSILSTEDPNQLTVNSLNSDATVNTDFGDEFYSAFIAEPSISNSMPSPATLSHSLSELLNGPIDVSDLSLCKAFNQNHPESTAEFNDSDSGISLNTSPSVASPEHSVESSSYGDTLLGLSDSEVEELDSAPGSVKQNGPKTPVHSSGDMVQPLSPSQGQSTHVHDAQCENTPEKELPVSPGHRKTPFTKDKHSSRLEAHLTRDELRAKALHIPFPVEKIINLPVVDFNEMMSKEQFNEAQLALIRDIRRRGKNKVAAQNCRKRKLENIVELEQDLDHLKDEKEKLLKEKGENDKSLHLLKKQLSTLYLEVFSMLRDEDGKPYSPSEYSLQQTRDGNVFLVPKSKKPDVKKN
SMILES,"outcome (MYC, MYC (gene 4609))",outcome [1],outcome [2],outcome [3],outcome [4],outcome [5],outcome [6],outcome [7],outcome [8],outcome [9],"AC50 (MYC, MYC (gene 4609))",AC50 [1],AC50 [2],AC50 [6],AC50 [7],AC50 [8],AC50 [9]
CCn1nc(C)c2c1C(=O)NCC(c1ccc(O)cc1)=N2,inactive,inactive,inactive,inactive,inactive,inactive,inactive,inactive,inactive,inactive,–,–,–,–,–,–,–
CC[C@H](C)C(=O)O[C@H]1C[C@H](O)C=C2C=C[C@H](C)[C@H](CC[C@@H](O)C[C@@H](O)CC(=O)O)[C@H]21,inactive,inactive,inactive,inactive,inactive,inactive,inactive,inactive,inactive,inactive,–,–,–,–,–,–,–
CC(=O)c1ccccc1,inactive,inactive,inactive,inactive,inactive,inactive,inactive,inactive,inactive,inactive,–,–,–,–,–,–,–
NNC(=O)c1ccncc1,inactive,inactive,inactive,inactive,inactive,inactive,inactive,inactive,inactive,inactive,–,–,–,–,–,–,–
CCCCCCCCCCCCCCO,inactive,inactive,inactive,inactive,inactive,inactive,inactive,inactive,inactive,inactive,–,–,–,–,–,–,–
O=C(O)c1ccc2c(c1)nc(C(=O)NC1CCN(C3CC3)CC1)n2Cc1cc(-c2ccc(Cl)s2)on1,inactive,inactive,inactive,inactive,inactive,inactive,inactive,inactive,inactive,inactive,–,–,–,–,–,–,–
Cn1cc[nH]c1=S,inactive,inactive,inactive,inactive,inactive,inactive,inactive,inactive,inactive,inactive,–,–,–,–,–,–,–
CCc1ccc(O)c(C(C)(C)C)c1,inactive,inactive,inactive,inactive,inactive,inactive,inactive,inactive,inactive,inactive,–,–,–,–,–,–,–
COc1cc2c(c(OC)c1OC)-c1ccc(OC)c(=O)cc1[C@@H](NC(C)=O)CC2,–,–,–,inactive,inactive,inactive,–,–,–,inactive,0.144 µM (active),0.152 µM (active),0.112 µM (active),0.105 µM (active),0.0626 µM (active),0.148 µM (active),–
CC(C)CCCCCCOC(=O)C1CCCCC1C(=O)OCCCCCCC(C)C (stereo unspecified),inactive,inactive,inactive,inactive,inactive,inactive,inactive,inactive,inactive,inactive,–,–,–,–,–,–,–
CCCCCCCCCC,inactive,inactive,inactive,inactive,inactive,inactive,inactive,inactive,inactive,inactive,–,–,–,–,–,–,–
NC(=O)N1c2ccccc2C=Cc2ccccc21,inactive,inactive,inactive,inactive,inactive,inactive,inactive,inactive,inactive,inactive,–,–,–,–,–,–,–
CCCCCCOC(=O)CC(CC(=O)OCCCCCC)(OC(=O)CCC)C(=O)OCCCCCC,inactive,inactive,inactive,inactive,inactive,inactive,inactive,inactive,inactive,inactive,–,–,–,–,–,–,–
O=c1[nH]cnc2c1ncn2[C@H]1CC[C@@H](CO)O1,inactive,inactive,inactive,–,inactive,inactive,inactive,inactive,inactive,inactive,–,–,–,–,–,–,–
CCCCCCCCCCCCCCCCOS(=O)(=O)O,inactive,inactive,inactive,–,inactive,inactive,–,–,inactive,inactive,–,–,–,38.6 µM (active),10.8 µM (active),–,–
c1ccc2ncccc2c1,inactive,inactive,inactive,–,inactive,inactive,inactive,inactive,inactive,–,–,–,–,–,–,–,50 µM (active)
O=C1CN(N=Cc2ccc([N+](=O)[O-])o2)C(=O)N1,–,inactive,inactive,–,inactive,inactive,–,–,inactive,–,80.1 µM (active),–,–,32.7 µM (active),57.6 µM (active),–,–
COCc1nnc(-c2ccc[n+]([O-])c2)n1-c1c(Cl)c(Cl)cc2[nH]c(=O)c(=O)[nH]c12,inactive,inactive,inactive,–,inactive,inactive,inactive,inactive,inactive,inactive,–,–,–,–,–,–,–
CCCCCCCCN(C)C,inactive,inactive,inactive,–,inactive,inactive,inactive,inactive,inactive,inactive,–,–,–,–,–,–,–
CC(C)CC(C)O (stereo unspecified),inactive,inactive,inactive,inactive,inactive,inactive,inactive,inactive,inactive,inactive,–,–,–,–,–,–,–
C[C@@H](Oc1ccc(CNC(=O)c2cccnc2Oc2ccc3c(c2)OCO3)c(F)c1)C(=O)O,inactive,–,inactive,inactive,inactive,inactive,inactive,–,inactive,inactive,–,–,–,–,50 µM (active),–,–
O=S1(=O)CCCO1,inactive,inactive,inactive,–,inactive,inactive,inactive,inactive,inactive,inactive,–,–,–,–,–,–,–

# Source: PubChem BioAssay (EPA / NIEHS)
